Data from the supplement of paper PMC10849652.
About 8,800 targets were measured; listed, in parts, are those with a hit and a random draw of the rest. About 0.5% of all pairs of compound and target were hits. A number with no mark means an inactive call.

Key:
Experiment in all cases: log2 fold change, soluble protein after heating vs DMSO (PISA); higher = thermal stabilisation; K562 lysate, 10 uM; active = over 0.2 and 3.5 SD of the protein, either way, in both replicates (recomputed)
[1] = compound: CN1CC[C@H](c2c(O)cc(O)c3c(=O)cc(-c4ccccc4Cl)oc23)[C@H](O)C1 [alvocidib]
In short: (§1)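 Dounce homogenisation of K562 pellets in PBS pH 7.4 with 1 mM MgCl2 produced a crude extract, used at 1 mg/mL protein. Exposure to 10 μM compound lasted 30 min, and aliquots were then heated for 3 min across 48°C-58°C, pooled and brought to 0.5% NP-40 at 4°C. The supernatant after 21,000xg for 90 min was quantified by TMTpro 16plex LC-MS/MS with channel sums equalised. Duplicate values are given as log-two fold change in thermal stability relative to solvent controls.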

[2] = compound: CN1CCc2c(c3ccccc3n2Cc2ccc(C(=O)NO)cc2)C1 [Tubastatin A]
In short: as §1

[3] = compound: CNC(=O)C1=CC=CC=C1NC2=NC(=NC=C2Cl)NC3=C(C=C(C=C3)N4CCOCC4)OC
In short: as §1

[4] = compound: CNC(=O)c1ccc(Nc2ncc(C(F)(F)F)c(NCc3nccnc3N(C)S(C)(=O)=O)n2)cc1 [defactinib]
In short: as §1

[5] = compound: CNc1nc(-c2ccc3c(N)n[nH]c3c2)cc(N2C[C@@H](C(=O)NC3CCCCC3)CC[C@H]2C)n1
In short: as §1

[6] = compound: COC(=O)N[C@@H](C)CNc1nccc(-c2cn(C(C)C)nc2-c2cc(Cl)cc(NS(C)(=O)=O)c2F)n1 [encorafenib]
In short: as §1

[7] = compound: COC(=O)[C@H](CCSC)NC(=O)C1=C(C=C(C=C1)NC[C@H](CS)N)C2=CC=CC=C2
In short: as §1

[8] = compound: COc1cc(Nc2ncc3c(n2)-c2ccc(Cl)cc2C(c2c(F)cccc2OC)=NC3)ccc1C(=O)O [alisertib]
In short: as §1

[9] = compound: COc1cc2nc(-c3cc(F)ccc3O)nc(N[C@@H]3CNC[C@H]3C(C)(C)O)c2cc1OC
In short: as §1

[10] = compound: COc1cc2ncnc(Nc3ccc(F)c(Cl)c3)c2cc1OCCCN1CCOCC1 [gefitinib]
In short: as §1

[11] = compound: CS(=O)(=O)CCNCc1ccc(-c2ccc3ncnc(Nc4ccc(OCc5cccc(F)c5)c(Cl)c4)c3c2)o1 [lapatinib]
In short: as §1

[12] = compound: CS(=O)(=O)N1CCN(Cc2cc3nc(-c4cccc5[nH]ncc45)nc(N4CCOCC4)c3s2)CC1 [pictilisib]
In short: as §1

[13] = compound: C[C@@H](Oc1cc(-c2cnn(C3CCNCC3)c2)cnc1N)c1c(Cl)ccc(F)c1Cl [crizotinib]
In short: as §1

[14] = compound: C[C@H](C1=CC=C(C=C1)C(=O)NC2=C3C=CNC3=NC=C2)N
In short: as §1

[15] = compound: C[C@H](Nc1ncnc2nc[nH]c12)c1cc2cccc(Cl)c2c(=O)n1-c1ccccc1 [duvelisib]
In short: as §1

[16] = compound: Cc1cc(Nc2cc(CN3CCOCC3)c3nc(C)c(Cc4ccc(Cl)cc4F)n3n2)n[nH]1 [gandotinib]
In short: as §1

[17] = compound: Cc1cc(Nc2cc(N3CCN(C)CC3)nc(Sc3ccc(NC(=O)C4CC4)cc3)n2)n[nH]1 [tozasertib]
In short: as §1

[18] = compound: Cc1ccc(-n2nc(C(C)(C)C)cc2NC(=O)Nc2ccc(OCCN3CCOCC3)c3ccccc23)cc1 [doramapimod]
In short: as §1

[19] = compound: Cc1ccc(NC(=O)c2ccc(CN3CC[C@H](N(C)C)C3)c(C(F)(F)F)c2)cc1Nc1nccc(-c2cncnc2)n1 [bafetinib]
In short: as §1

[20] = compound: Cc1cccc(CC(=O)N2CCc3c2ccc(-c2cn(C)c4ncnc(N)c24)c3F)n1
In short: as §1

Chain of UniProt O95429 (O95429 whole entry, looked up): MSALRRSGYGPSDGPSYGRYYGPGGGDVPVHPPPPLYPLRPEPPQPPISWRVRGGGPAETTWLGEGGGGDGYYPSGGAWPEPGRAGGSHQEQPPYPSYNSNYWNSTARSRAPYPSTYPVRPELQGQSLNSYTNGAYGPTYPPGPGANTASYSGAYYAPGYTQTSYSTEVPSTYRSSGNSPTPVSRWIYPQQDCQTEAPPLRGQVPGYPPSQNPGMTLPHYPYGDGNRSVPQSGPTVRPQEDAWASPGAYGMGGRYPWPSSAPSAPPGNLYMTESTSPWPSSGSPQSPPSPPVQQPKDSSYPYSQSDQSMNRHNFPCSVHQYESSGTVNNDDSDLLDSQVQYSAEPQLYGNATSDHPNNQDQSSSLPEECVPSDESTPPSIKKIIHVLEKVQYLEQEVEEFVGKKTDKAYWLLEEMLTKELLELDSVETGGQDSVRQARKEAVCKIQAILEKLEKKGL
Chain of UniProt Q7L2Z9 (Q7L2Z9 whole entry, looked up): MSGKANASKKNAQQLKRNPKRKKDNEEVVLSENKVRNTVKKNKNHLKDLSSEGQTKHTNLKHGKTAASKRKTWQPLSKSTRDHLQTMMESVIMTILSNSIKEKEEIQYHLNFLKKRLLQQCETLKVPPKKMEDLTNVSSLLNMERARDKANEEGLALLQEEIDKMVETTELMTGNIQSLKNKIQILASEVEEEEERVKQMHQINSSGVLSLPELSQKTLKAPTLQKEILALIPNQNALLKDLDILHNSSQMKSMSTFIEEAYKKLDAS
Chain of UniProt Q5T9A4 (Q5T9A4 whole entry, looked up): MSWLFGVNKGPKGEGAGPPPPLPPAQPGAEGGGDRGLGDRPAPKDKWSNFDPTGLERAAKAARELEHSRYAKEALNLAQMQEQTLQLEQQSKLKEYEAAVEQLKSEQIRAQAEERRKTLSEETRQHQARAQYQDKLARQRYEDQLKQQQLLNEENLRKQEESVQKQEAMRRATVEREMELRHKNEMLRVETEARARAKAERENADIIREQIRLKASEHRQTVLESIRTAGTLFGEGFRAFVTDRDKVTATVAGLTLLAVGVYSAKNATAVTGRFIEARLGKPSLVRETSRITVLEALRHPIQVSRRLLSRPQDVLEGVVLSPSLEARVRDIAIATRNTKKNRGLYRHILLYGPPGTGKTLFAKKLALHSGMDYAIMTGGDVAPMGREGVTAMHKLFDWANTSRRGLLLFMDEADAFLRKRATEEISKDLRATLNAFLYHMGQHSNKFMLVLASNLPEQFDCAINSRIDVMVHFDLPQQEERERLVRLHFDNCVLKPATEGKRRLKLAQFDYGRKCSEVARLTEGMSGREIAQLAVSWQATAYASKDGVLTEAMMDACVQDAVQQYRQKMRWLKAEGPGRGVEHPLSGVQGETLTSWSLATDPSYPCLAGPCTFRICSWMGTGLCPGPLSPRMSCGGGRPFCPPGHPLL
Chain of UniProt Q9ULG6 (Q9ULG6 whole entry, looked up): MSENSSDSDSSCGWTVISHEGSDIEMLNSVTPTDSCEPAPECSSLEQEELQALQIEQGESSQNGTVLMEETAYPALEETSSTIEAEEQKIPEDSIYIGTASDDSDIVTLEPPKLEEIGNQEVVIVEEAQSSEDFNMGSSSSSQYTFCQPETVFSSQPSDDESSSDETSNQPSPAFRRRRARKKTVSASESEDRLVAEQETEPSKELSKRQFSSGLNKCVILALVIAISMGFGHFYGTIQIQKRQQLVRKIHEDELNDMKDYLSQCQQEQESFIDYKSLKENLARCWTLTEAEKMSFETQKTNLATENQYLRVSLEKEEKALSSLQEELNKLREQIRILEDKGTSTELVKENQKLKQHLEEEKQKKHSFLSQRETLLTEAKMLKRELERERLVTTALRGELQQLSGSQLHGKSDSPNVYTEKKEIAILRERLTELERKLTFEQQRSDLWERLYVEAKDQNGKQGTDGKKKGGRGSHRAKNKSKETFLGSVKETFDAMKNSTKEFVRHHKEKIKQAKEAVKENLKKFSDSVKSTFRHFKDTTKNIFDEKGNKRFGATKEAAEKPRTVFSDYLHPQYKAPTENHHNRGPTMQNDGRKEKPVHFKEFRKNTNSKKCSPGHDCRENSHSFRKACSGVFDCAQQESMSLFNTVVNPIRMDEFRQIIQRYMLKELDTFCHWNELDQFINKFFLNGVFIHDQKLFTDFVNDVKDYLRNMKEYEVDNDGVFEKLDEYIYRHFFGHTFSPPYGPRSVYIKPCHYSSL
Chain of UniProt O75794 (O75794 whole entry, looked up): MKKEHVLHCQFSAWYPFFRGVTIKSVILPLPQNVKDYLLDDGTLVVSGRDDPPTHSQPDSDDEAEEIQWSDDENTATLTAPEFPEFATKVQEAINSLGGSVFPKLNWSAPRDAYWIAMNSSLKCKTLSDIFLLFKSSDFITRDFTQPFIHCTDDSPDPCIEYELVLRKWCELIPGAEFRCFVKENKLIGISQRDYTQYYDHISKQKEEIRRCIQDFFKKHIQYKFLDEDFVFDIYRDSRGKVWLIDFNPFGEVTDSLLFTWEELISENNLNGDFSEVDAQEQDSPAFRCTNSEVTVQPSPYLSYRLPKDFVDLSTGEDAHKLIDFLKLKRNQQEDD
Chain of UniProt Q9HB09 (Q9HB09 whole entry, looked up): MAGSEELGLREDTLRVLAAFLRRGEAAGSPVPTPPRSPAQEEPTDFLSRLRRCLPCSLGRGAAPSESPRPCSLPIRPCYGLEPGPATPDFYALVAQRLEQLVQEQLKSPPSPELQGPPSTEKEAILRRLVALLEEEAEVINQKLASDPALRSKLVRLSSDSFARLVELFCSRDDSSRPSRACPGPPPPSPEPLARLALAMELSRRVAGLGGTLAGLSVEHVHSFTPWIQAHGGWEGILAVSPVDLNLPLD
Chain of UniProt P45973 (P45973 whole entry, looked up): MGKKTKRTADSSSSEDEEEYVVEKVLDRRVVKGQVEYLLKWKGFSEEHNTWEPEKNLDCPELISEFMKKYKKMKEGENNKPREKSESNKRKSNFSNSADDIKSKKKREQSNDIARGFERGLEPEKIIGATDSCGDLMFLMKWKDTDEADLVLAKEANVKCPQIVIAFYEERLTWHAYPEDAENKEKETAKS
Chain of UniProt P54132 (P54132 whole entry, looked up): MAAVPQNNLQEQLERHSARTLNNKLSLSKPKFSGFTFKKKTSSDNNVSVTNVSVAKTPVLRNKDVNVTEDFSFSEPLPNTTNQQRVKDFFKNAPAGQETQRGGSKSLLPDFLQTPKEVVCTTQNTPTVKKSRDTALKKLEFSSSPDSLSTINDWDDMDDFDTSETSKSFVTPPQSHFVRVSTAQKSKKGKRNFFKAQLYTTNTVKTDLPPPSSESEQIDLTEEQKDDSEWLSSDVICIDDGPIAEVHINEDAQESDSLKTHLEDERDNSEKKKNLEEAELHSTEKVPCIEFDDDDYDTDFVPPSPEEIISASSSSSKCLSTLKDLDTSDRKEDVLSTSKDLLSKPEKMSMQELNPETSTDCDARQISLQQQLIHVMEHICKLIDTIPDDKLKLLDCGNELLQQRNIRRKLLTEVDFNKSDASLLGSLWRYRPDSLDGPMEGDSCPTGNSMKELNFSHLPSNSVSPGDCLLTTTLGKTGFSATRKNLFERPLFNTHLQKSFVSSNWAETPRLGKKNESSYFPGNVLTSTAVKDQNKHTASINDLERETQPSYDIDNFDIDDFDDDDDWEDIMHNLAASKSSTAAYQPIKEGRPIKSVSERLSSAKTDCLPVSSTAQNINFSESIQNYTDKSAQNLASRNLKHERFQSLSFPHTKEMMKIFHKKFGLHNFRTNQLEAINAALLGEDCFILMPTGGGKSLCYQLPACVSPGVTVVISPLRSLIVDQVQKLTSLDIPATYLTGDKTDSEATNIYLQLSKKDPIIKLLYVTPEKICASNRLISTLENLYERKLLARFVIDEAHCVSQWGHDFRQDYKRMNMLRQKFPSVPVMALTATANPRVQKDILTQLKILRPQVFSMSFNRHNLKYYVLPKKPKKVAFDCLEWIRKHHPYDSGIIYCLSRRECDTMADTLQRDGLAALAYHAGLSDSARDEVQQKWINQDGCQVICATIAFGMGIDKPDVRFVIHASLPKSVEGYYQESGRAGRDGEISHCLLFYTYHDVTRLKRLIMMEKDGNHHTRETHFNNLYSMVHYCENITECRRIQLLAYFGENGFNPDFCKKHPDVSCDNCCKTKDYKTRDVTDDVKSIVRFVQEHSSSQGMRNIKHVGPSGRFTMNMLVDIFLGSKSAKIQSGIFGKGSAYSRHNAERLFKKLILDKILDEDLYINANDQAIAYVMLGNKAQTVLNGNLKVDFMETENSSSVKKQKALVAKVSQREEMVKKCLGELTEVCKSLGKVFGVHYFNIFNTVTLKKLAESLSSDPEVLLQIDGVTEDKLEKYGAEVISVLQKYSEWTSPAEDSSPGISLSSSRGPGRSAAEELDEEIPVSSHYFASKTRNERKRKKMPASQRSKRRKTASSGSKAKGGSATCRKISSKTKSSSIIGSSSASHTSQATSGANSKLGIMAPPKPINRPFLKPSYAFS

Target | log2 fold change [1] | log2 fold change [2] | log2 fold change [3] | log2 fold change [4] | log2 fold change [5] | log2 fold change [6] | log2 fold change [7] | log2 fold change [8] | log2 fold change [9] | log2 fold change [10] | log2 fold change [11] | log2 fold change [12] | log2 fold change [13] | log2 fold change [14] | log2 fold change [15] | log2 fold change [16] | log2 fold change [17] | log2 fold change [18] | log2 fold change [19] | log2 fold change [20]
CENPQ (UniProt Q7L2Z9) | -0.122 | -0.016 | 0.032 | -0.085 | 0.055 | 0.169 | 0.025 | 0 | -0.068 | 0.091 | 0.101 | 0.015 | -0.028 | -0.226 | -0.027 | 0.071 | -0.196 | 0.001 | 0.017 | -0.013
BCL2L12 (UniProt Q9HB09) | 0.012 | 0.016 | -0.087 | 0.113 | -0.059 | -0.207 | 0.023 | 0.008 | 0.1 | -0.062 | 0.164 | -0.184 | 0.01 | 0.045 | 0.009 | -0.003 | -0.056 | -0.016 | -0.296 | 0.057
BAG4 (UniProt O95429) | 0.04 | -0.096 | -0.01 | -0.001 | 0.023 | -0.032 | 0.005 | -0.023 | 0.003 | 0.039 | 0.013 | -0.174 | 0.06 | -0.056 | 0.043 | 0.102 | 0.011 | -0.043 | -0.002 | 0.004
CCPG1 isoform 5 (UniProt Q9ULG6) | 0.029 | 0.006 | 0.028 | -0.03 | -0.02 | 0.049 | -0.165 | -0.073 | 0.303 (active) | -0.061 | 0.114 | -0.038 | 0.006 | -0.036 | 0.006 | -0.089 | -0.021 | 0.036 | 0.035 | 0.108
ATAD3B (UniProt Q5T9A4) | 0.124 | 0.047 | -0.029 | 0.046 | 0.039 | 0.016 | -0.128 | 0.006 | -0.008 | -0.001 | 0.003 | -0.035 | -0.091 | 0.308 (active) | 0.007 | -0.169 | 0.014 | 0.003 | -0.074 | -0.129
CDC123 (UniProt O75794) | 0.019 | -0.125 | 0.009 | 0.007 | -0.03 | 0.018 | 0.136 | -0.004 | -0.023 | -0.001 | 0.016 | -0.011 | -0.012 | 0.032 | 0.02 | 0.335 (active) | -0.022 | -0.032 | -0.049 | -0.048
BLM (UniProt P54132) | 0.082 | -0.07 | 0.071 | 0.031 | 0.001 | 0.043 | 0.018 | -0.025 | -0.006 | -0.054 | -0.007 | -0.068 | -0.003 | 0.192 | 0.018 | -0.267 (active) | 0.057 | 0.018 | -0.049 | -0.251
CBX5 (UniProt P45973) | -0.07 | 0.037 | 0.073 | -0.011 | 0.021 | -0.035 | -0.007 | -0.054 | 0.021 | 0.009 | 0.06 | 0.024 | -0.023 | -0.187 | -0.036 | 0.077 | 0.006 | 0.006 | -0.001 | 0.064
